# Reference: PubChem BioAssay (NCI)
# The panel holds about 83,000 compounds, 20% with a hit somewhere; the sample as a whole holds those more often.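 Negative percent growth values reflect cell death: -40 means 40% of the cells present at the start died, and -100 means all died.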 The source made the active and inactive calls.
# Tested on: MOLT-4 leukemia
# Test: NCI-60 one-dose screen, 48 h (100 = growth as untreated, 0 = no growth, -100 = all killed)
# Details: 10 µM unless noted
# Protocol: Growth inhibition of the MOLT-4 human tumor cell line is measured as a screen for anti-cancer activity. Cells are grown in 96 well plates and exposed to the test compound for 48 hours. Compounds are tested at a single concentration, which is 10^-5 M for most compounds. The reported endpoint is percent growth (GI% or GIPRCNT), where numbers from 0 - 100% represent growth inhibition, and numbers from -100% - 0 represent cell death. For example, a value of 40 represents 60% growth inhibition. A value of 0 means no net growth occurred over the course of the experiment. A value of -40 indicates 40% of cells at the beginning of the experiment died by the end of the experiment. A value of -100 means all cells are dead at the end of the experiment.
# NCI-60 Human Tumor Cell Lines Screen was performed using the standard one-dose NCI protocol, which is described in more detail at https://dtp.cancer.gov/discovery_development/nci-60/default.htm.
# Compounds with GIPRCNT values below 10 were considered active. Activity score was based on GIPRCNT using the following formula: […]
# Score is 0 for GIPRCNT values of 100 or above, 50 for GIPRCNT values of 0, and 100 for GIPRCNT values of -100.
row,Compound,growth
1,Clc1ccc2c(NC3CCC(N4CCOCC4)CC3)ccnc2c1 (stereo not given),74.4% (inactive)
2,CNC(=O)c1[nH]cc(-c2ccc(OC)cc2)c1-c1cc(OC)c2c(c1OC)OCO2,109% (inactive)
3,COc1cc(-c2cncn2-c2ccc(-c3nc4ccc(F)cc4s3)cc2)ccc1F,63.6% (inactive)
4,COc1cccc(CNc2ccc3ncnc(Nc4ccc(F)c(Cl)c4)c3c2)c1,69.9% (inactive)
5,COc1ccc(C2=C(Nc3ccc(C(=O)Nc4ccccc4)cc3)C(=O)N(C)C2=O)cc1,76.7% (inactive)
6,N#CC1=C(N)Oc2c(c(=O)[nH]c3ccc(Cl)cc23)C12C(=O)c1ccccc1C2=O,116% (inactive)
7,COC(=O)c1c(C)nc(C)c2c1C(=O)C(Br)=C(NCc1ccccc1)C2=O,13.6% (inactive)
8,COc1ccc(-c2cc(-c3ccc(Cl)cc3)c(C#N)c(=O)n2Cc2ccc(C(=O)Nc3ccccc3N)cc2)cc1,66.2% (inactive)
9,CC(=O)N1N=C(c2ccc(Nc3nc(Nc4ccccc4)nc(Nc4ccccc4)n3)cc2)CC1c1ccccc1 (stereo not given),75.1% (inactive)
10,Oc1c(I)cc(I)cc1CNCCN(Cc1ccccn1)Cc1ccccn1,-29.5% (active)
11,O=c1c2cccc3c(N4CCCC4)ccc(c32)c2nc3ccccc3n12,2.57% (active)
12,CC1=C([Se]CC(OC(=O)CC[Se]c2ccccc2)C(=O)NC(C)(C)C)C(=O)c2ccccc2C1=O (stereo not given),-31.6% (active)
13,O=C(Nc1nc2ccccc2s1)c1ccc(F)cc1,100% (inactive)
14,CCN(CC)CCn1c2ccc(OC)cc2c2sc3cc(OC)ccc3c(=O)c21,3.81% (active)
15,Cn1cc(C(=O)c2nc(-c3c[nH]c4ccccc34)no2)c2cc(F)ccc21,38.9% (inactive)
16,NS(=O)(=O)c1ccc(N=Nc2c(O)n(Cc3ccccc3)c3ccc(Cl)cc23)cc1,72.2% (inactive)
17,CC(=O)O[C@H]1CC2CCC3C(CC[C@@]4(C)C3C[C@H]([N+]3(C)CCCCC3)[C@@H]4OC(C)=O)[C@@]2(C)C[C@@H]1N1CCCCC1 (stereo not given in full),98.9% (inactive)
18,O=C(c1ccncc1)N1N=C(c2ccc(Cl)cc2)C[C@H]1c1cn(-c2ccccc2)nc1-c1ccccc1,70.8% (inactive)
19,CCOC(=O)C1=C(c2ccccc2)N=C2SC=C(c3ccc(Cl)cc3)N2C1c1ccc(Br)cc1 (stereo not given),39% (inactive)
20,Cc1nc2sc(C(=O)Nc3ccc(Br)cc3)c(N)c2cc1C(O)c1ccccc1 (stereo not given),26.2% (inactive)

row,Compound,growth
1,CN(C)c1ccc(-c2c(C#N)c(N)nn2C(=O)c2ccc(NC(=O)c3ccccn3)cc2)cc1,99.5% (inactive)
2,O=C(CN1C(=O)S/C(=C\C(Cl)=C\c2ccccc2)C1=O)NCCc1ccc(O)cc1,5.15% (active)
3,O=C(Nc1cccc(-c2ccc(N3CCOCC3)nn2)c1)Nc1cccc(C(F)(F)F)c1,22.9% (inactive)
4,COc1cccc(/C=C2\COc3ccc(O)c(O)c3C2=O)c1,2.08% (active)
5,Cn1cc(-c2csc(-c3c[nH]c4ccccc34)n2)c2cnccc21,-5.2% (active)
6,C=CCOC(=O)Nc1cccn([C@H](Cc2ccccc2)C(=O)NCCC(C)C)c1=O,93.6% (inactive)
7,C=CCSc1nnc(NC(=O)CCl)s1,90.7% (inactive)
8,O=c1c2cnn(-c3ccccc3)c2n2c(CN3CCOCC3)nnc2n1-c1ccccc1,100% (inactive)
9,O=C(Nc1cccc(-c2ccc(Cl)c(C(F)(F)F)c2)c1)C1CCN(Cc2cccc3cccnc23)CC1,-9.69% (active)
10,CCC(C(=O)[C@@H](C)[C@@H](O)[C@H](C)[C@@H]1O[C@@H]([C@@H](CC)C(=O)ONC(=O)c2ccccc2)CC[C@@H]1C)[C@H]1O[C@]2(C=CC(=O)[C@]3(CC[C@@](C)([C@H]4CC[C@](O)(CC)[C@H](C)O4)O3)O2)[C@H](C)C[C@@H]1C (stereo not given in full),-2.14% (active)
11,O=C(Nc1ccc(OS(=O)(=O)c2ccc(F)cc2)cc1)C1CCCCCC1,77.4% (inactive)
12,OCCn1cc(-c2nc(-c3c[nH]c4ncccc34)cs2)c2ccccc21,71.2% (inactive)
13,CCOC(=O)C#Cc1c(C(=O)OCC)nnn1Cc1ccc([N+](=O)[O-])cc1,14.9% (inactive)
14,COc1ccc(-c2cc(-c3cc(OC)c(OC)c(OC)c3)c(C#N)c(=O)n2CCCCC(=O)NO)cc1,27.2% (inactive)
15,O=C(CN1C(=O)S/C(=C\c2ccccc2)C1=O)Nc1ncc(Cc2ccccc2Cl)s1,85.9% (inactive)
16,C/C(Cc1ccc(Cl)cc1)=C(\c1ccc(O)cc1)c1ccc(Cl)cc1,81% (inactive)
17,N#Cc1ccc(O)c(C2=NCC(c3cccc(Oc4ccccc4)c3)O2)c1 (stereo not given),-0.248% (active)
18,CCOC(=O)c1c(C(=O)c2cn(C)c3ccc(Br)cc23)c(-c2cn(C)c3ccc(Br)cc23)n(NC(=O)OC(C)(C)C)c1C,99.5% [100 µM] (inactive)
19,COc1ccccc1CNc1c2ccccc2nc2ccccc12,20.7% (inactive)
20,Oc1c(I)cc(I)cc1CNCc1ccccn1,16.2% (inactive)
